# According to the supplement of paper PMC13380429:
# Values without a mark were called inactive.
# System: Vero E6 infected with SARS-CoV-2
# Assay: SARS-CoV-2 infection rate relative to infected DMSO; higher = more infection, active = 60 or less
# Conditions: 24 h
row,Structure (SMILES),SARS-CoV-2 infection rate [%]
1,CC[C@H](C)[C@@H]1NC(=O)[C@H](Cc2ccc(OC)cc2)NC(=O)CCCSC[C@@H](C(=O)N2CCC[C@H]2C(=O)N[C@@H](CC(C)C)C(=O)NCC(N)=O)NC(=O)[C@H](CC(N)=O)NC(=O)[C@H](CCC(N)=O)NC1=O [carbetocin] (10 µM),118
2,Cc1cccc(/C=C/c2ccccc2)n1 (10 µM),98
3,COc1ccccc1C1(O)CCN(CCCn2c3ccccc3c3ccccc32)CC1 (0.833333 µM),97.5
4,Nc1nc(O)c2nc(Br)n([C@@H]3O[C@@H]4COP(=O)(O)O[C@H]4[C@H]3O)c2n1 [8-bromo-cGMP] (10 µM),97
5,CCCCNc1ncc(-c2ccc(CN3CCOCC3)cn2)c(N[C@H]2CC[C@H](O)CC2)n1 (10 µM),113
6,O=C1C=CC[C@@H]2[C@H]3CCCN4CCC[C@@H](CN12)[C@@H]34 [sophocarpine] (10 µM),112
7,CCOc1ccc2ccccc2c1C(=O)N[C@@H]1C(=O)N2[C@@H]1SC(C)(C)[C@@H]2C(=O)O [nafcillin] (10 µM),112
8,CCCCC(=O)N(Cc1ccc(-c2ccccc2-c2nnn[nH]2)cc1)[C@H](C(=O)O)C(C)C [valsartan] (10 µM),98.5
9,O[C@H]1[C@H](O)[C@@H](O)CN2CC[C@H](O)[C@H]12 [castanospermine] (10 µM),112
10,COc1ccc(C(C)=O)c(O)c1 [paeonol] (10 µM),100
